# Screens as filed in PubChem BioAssay.
# Sampled rows, rich in hits. Any-hit rate of the full collection: about 4.5%.
# tim10-1 inh – inhibits growth of tim10-1 mutant yeast. S. cerevisiae tim10-1 ts strain growth, BacTiter-Glo, 24 h. inhibition, % at 20 µM. 330,000 compounds, 2.2% hits;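 active = inhibition of at least 40%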;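 also: mutant grown at 25 °C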
# PfHsp90 yeast 2 – growth inhibition of yeast expressing Plasmodium Hsp90 | S. cerevisiae expressing PfHsp90, BacTiter-Glo ATP, 48 h; yeast lacking PDR1 and PDR3 efflux regulators | inhibition, % at 9.4 µM | 310,000 compounds, 0.32% hits | AID 504621;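 active = every replicate shows inhibition above about 80%, whatever the replicate mean, limit read from the data; inconclusive = mean inhibition reaches the set limit but some replicate falls short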
# tim23-1 inh – inhibits growth of tim23-1 mutant yeast | S. cerevisiae tim23-1 growth, BacTiter-Glo luminescence, 24 h | AID 463212 | inhibition, % at 20 µM | 330,000 compounds, 1.3% hits;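 active = growth inhibition of the mutant yeast at or above 50%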;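 also: temperature-sensitive mutant grown at 25 °C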
# SKKanGAS inh – SKKanGAS growth inhibition; S. pyogenes SKKanGAS, kanamycin growth, BacTiter-Glo, 6 h; inhibition, % at 7.5 µM; 300,000 compounds, 1.3% hits; AID 1662;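 active = mean replicate score, as percent of positive control median, at least 50; inconclusive = mean below 50 but one replicate at or above 50; inactive = mean and every replicate below 50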;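 also: strain carries kanamycin resistance gene driven by streptokinase promoter and grows in 40 µg/ml kanamycin; loss of luminescence reflects streptokinase promoter inhibition or plain growth inhibition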
# TIM10 inh – TIM10 yeast growth inhibition | S. cerevisiae TIM10 strain growth, BacTiter-Glo luminescence, 24 h | 330,000 compounds, 1.4% hits | AID 463195 | inhibition, % at 10 µM;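 active = inhibition of 40% or more at the single tested concentration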;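 also: wild-type TIM10 isogenic control strain grown at permissive 25 °C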
# NLRP3 yeast inh – NALP3 inhibition in yeast | Yeast reconstituted NLRP3/ASC/caspase-1, beta-gal luminescence, 24 h | inhibition, % at 10 µM | 330,000 compounds, 0.39% hits;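 active = inhibition of 50% or more; inactive = inhibition below 50%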
# tim10-1 confirm – confirmation of tim10-1 mutant yeast growth inhibitors; AID 463213; inhibition, % at 20 µM; 7,400 compounds, 56% hits; S. cerevisiae tim10-1 ts strain growth, BacTiter-Glo, 24 h; shares compounds with tim10-1 inh;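 active = inhibition of yeast growth at or above a set limit in either of two repeat tests at 20 µM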;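 also: tim10-1 mutant grown at permissive 25 °C to find synthetic lethal compounds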
# A number is an active result; i = inactive; ? = inconclusive; nt = not tested or not shown.
SMILES,tim10-1 inh,PfHsp90 yeast 2,tim23-1 inh,SKKanGAS inh,TIM10 inh,NLRP3 yeast inh,tim10-1 confirm
Cc1ccc(Cl)cc1N1CCN(C(=O)c2ccc(CS(=O)Cc3ccc(Cl)cc3)o2)CC1 (centres undefined),45,i,i,i,i,i,i
O=C(CN1CCSCC1)N1CCc2[nH]c3ccc(Br)cc3c2C1,nt,nt,nt,i,nt,nt,nt
CCC(CC)C(=O)Nc1ccc(Cl)c(Cl)c1,41,i,i,i,i,i,i
S=c1[nH]nc(-c2ccccc2Br)n1Cc1ccccc1,41,i,i,i,i,i,i
Clc1ccc(Cn2c(/C=C/c3ccco3)nc3ccccc32)cc1,48,i,i,i,i,i,40
CCCN(CC(=O)Nc1ccccc1OC)C(=O)c1ccc2[nH]c3c(c2c1)CC(C)CC3 (centres undefined),41,i,i,nt,i,i,i
NC(=O)c1ncn([C@@H]2O[C@H](CNCc3ccc(OCC(=O)Nc4nccs4)cc3)[C@@H](O)[C@H]2O)n1,nt,i,nt,nt,nt,nt,nt
Cc1ccccc1OCC(=O)NNC(=S)NC(=O)c1ccccc1[N+](=O)[O-],42,i,i,i,i,i,i
CCOC(=O)C1CCN(c2cc3c(cc2NC(=O)c2ccccc2OCC)n(C)c(=O)n3C)CC1,48,i,i,i,i,i,i
Cc1cc(C)cc(NC(=O)CN2C(=O)C3CC=CCC3C2=O)c1 (centres undefined),i,i,i,nt,i,i,nt
CS(=O)(=O)NCCNc1ncc(C(F)(F)F)cc1Cl,i,i,i,i,i,i,nt
Cc1ccccc1C(=O)OCC(=O)N(C)c1ccccc1,52,i,i,i,i,i,31
CC(C)=C1C2CCC1C(C(=O)NCCc1ccccc1)C2C(=O)O (centres undefined),44,i,i,i,i,i,i
CC(=O)Nc1ccc(NC(=O)C(C)OC(=O)/C=C/c2cnc3ccccc3n2)cc1 (centres undefined),i,i,i,i,i,i,nt
COc1ccc(C(=O)OCC(=O)NCC2CCCCC2)c(OC)c1,i,nt,i,nt,i,i,nt
CCN(CC)S(=O)(=O)c1ccc(N2CCCC2)c(NS(=O)(=O)c2ccccc2)c1,i,i,i,i,i,i,nt
O=C(O)c1ccccc1NC(=S)NC(=O)c1sc2ccccc2c1Cl,i,i,i,nt,i,i,nt
CC(=O)Nc1nc2ccccc2n1Cc1ccccc1Cl,46,i,i,52,i,i,i
O=C(NN1C(=O)/C(=C/c2ccc(O)cc2)SC1=S)c1ccccc1O,i,i,i,i,i,i,nt
CCCNC(=O)C12CCC(C)(c3nc4cc(C)c(C)cc4nc31)C2(C)C (centres undefined),41.9,i,i,nt,i,i,i
COc1ccc(NC(=O)CN2C(=O)NC(C)(c3ccc4c(c3)OCCO4)C2=O)cc1S(N)(=O)=O (centres undefined),i,i,i,nt,i,i,nt
N#Cc1nc(-c2ccc(F)cc2)oc1N1CCC(C(N)=O)CC1,i,i,i,i,i,i,nt
CC(C)c1ccc(S(=O)(=O)N2CCN(C(=O)CCNC(=O)Nc3ccccc3)CC2)cc1,i,i,i,nt,i,i,nt
Cc1ccc(NC(=O)c2sc3ncnc(N4CCN(c5ccccn5)CC4)c3c2C)c(C)c1,48,i,i,i,i,i,i
COc1ccc(C(=O)Nc2c(N)nc[nH]c2=O)cc1,i,i,i,i,i,i,nt
SMILES,tim10-1 inh,PfHsp90 yeast 2,tim23-1 inh,SKKanGAS inh,TIM10 inh,NLRP3 yeast inh,tim10-1 confirm
O=C(c1ccc(Cl)cc1)[C@@H]1[C@@H]2C(=O)N(c3ccccc3)C(=O)[C@@H]2C2c3ccccc3C=NN21 (some centres undefined),40,i,i,i,i,i,i
O=C(NCc1ccc(F)cc1)C1CCCN1C(=O)Nc1cccc(F)c1 (centres undefined),i,i,i,i,i,i,nt
C=CCNC(=S)N/N=C(\C)c1ccc(OC)cc1,41,i,i,i,i,i,i
CCOc1ccc(NC(=O)C(C)Oc2ccccc2C(=O)Nc2cccc(Cl)c2Cl)cc1 (centres undefined),41,i,i,i,i,i,i
CC(NC(=O)c1ccco1)C(c1cccs1)N1CCN(c2ccc(F)cc2)CC1 (centres undefined),47,i,i,i,i,i,i
CC(C)(C)OC(=O)N1Cc2ccccc2C[C@H]1C(=O)NCC(=O)NCC1CCCO1 (some centres undefined),i,i,i,i,i,i,nt
Cc1cc2cc(CCNC(=O)c3ccc(C)c([N+](=O)[O-])c3)c(=O)[nH]c2cc1C,i,i,i,i,i,i,nt
CC(C)(C)OC(=O)CC12CCCCC1NC(=O)O2 (centres undefined),i,i,i,i,i,i,nt
C/C(CC(=O)Nc1ccc(N(C)C)cc1)=N\NC(=O)c1ccccn1,49,i,i,i,i,i,32
CCOc1cc(C(=O)NC2CCCCCCC2)cc(OCC)c1OCC,i,i,i,i,i,i,nt
Cc1ccc(-c2nn(-c3ccccc3)cc2C(=O)N2CCOCC2)cc1,40,i,i,i,i,i,i
CCn1c(-c2ccccc2)c(C(=O)CC#N)c2ccccc21,42,i,i,i,i,i,30
COc1ccc(Cl)cc1C(=O)Nc1ccc2c(c1)OCO2,46,nt,i,i,i,i,35
CC(=O)Nc1ccc(N2S(=O)(=O)c3ccccc3S2(=O)=O)cc1,41,i,i,nt,i,i,i
COc1ccccc1NC(=O)C(C)OC(=O)CC1CCCCC1 (centres undefined),i,i,i,nt,i,i,nt
S=C(N/N=C/c1cccc2ccccc12)Nc1cccc(Cl)c1,43,i,i,i,i,i,37
CCCN1Cc2cccc(C(=O)Nc3ccc4c(c3)OCO4)c2C1=O,i,i,i,i,i,i,nt
Cc1oc(=O)c(NC(=O)c2ccc(Cl)cc2)cc1C(=O)c1ccccc1,56,i,i,i,i,i,57
CC1(C)CC(=O)C2=C(C1)N(c1cccnc1)C(N)=C(C#N)C2c1cccs1 (centres undefined),40,i,i,i,i,i,33
O=S1(=O)N=C(Nc2ccc(O)cc2)c2ccccc21,i,i,i,i,i,i,nt
CCOC(=O)/C(=C\c1ccc([N+](=O)[O-])o1)NC(=O)c1ccccc1,47,i,i,i,i,i,42
CCSC1=C(C#N)C(c2ccc(C)o2)CC(=O)N1 (centres undefined),i,i,i,i,i,i,nt
COc1ccc(N2CCN(C(=O)C(=O)c3cn(CC(=O)N4CCCCCC4)c4ccccc34)CC2)cc1,i,i,i,i,i,i,nt
Oc1c(C=Nc2ccc(Cl)cn2)sc2ccccc12,i,i,i,i,i,i,nt
CCC(C)C(=O)N1c2ccccc2C(=C2SC(C(=O)OC)=C(C(=O)OC)S2)C(=S)C1(C)C (centres undefined),44,i,i,i,i,i,i
CC(C)NC(=O)CCn1ccc2cc(S(=O)(=O)N3CCCC3)ccc21,i,i,i,i,i,i,nt
COc1cc(OC)cc(C(=O)NC(=S)NNC(=O)Cc2cccs2)c1,40,i,i,70,i,i,i
COCCNC(=S)N1CCN(c2nc(-c3ccccc3)cs2)CC1,41,i,i,i,i,i,32
O=Cc1cn(CCC(=O)O)nc1-c1cccc(Br)c1,i,i,i,nt,i,i,nt
CCOC(=O)c1ccc2[nH]c3c(c2c1)CCCC3,42,i,i,i,i,i,34
